From the supplement of paper PMC11732987, “Enantioselective OTUD7B fragment discovery through chemoproteomics screening and high-throughput optimisation” (Communications Chemistry, 2025)

Experiments:
Experiment in all cases: log2 ratio of Biotin-Ahx-Ub-VS probe labelling (fragment/DMSO); higher = less target engagement (more negative = stronger competition), active = hit call of the paper (q ≤ 0.05, log2 ratio ≤ -1)
Details in all cases: compound concentration: 200 uM; treatment time: 3 h
USP34 = USP34 (UniProt Q70CQ2)
How it was run: (§1)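 Global-median-normalised Spectronaut label-free quantities were compared by unpaired t-test, and values are average log2 ratios of fragment over vehicle. Only proteins with ≥2 unique peptides were used. HEK293T lysate (495 µg per sample) was treated in triplicate with fragment at 200 µM or vehicle for 3 h and then with Biotin-Ahx-Ub-VS at 0.5 µM final for 1 h. Labelled DUBs were then NeutrAvidin-enriched, digested with LysC and trypsin, and run by diaPASEF LC-MS/MS.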

USP36 = molecular target: T1, USP36 (UniProt Q9P275)
T1 sequence (whole entry): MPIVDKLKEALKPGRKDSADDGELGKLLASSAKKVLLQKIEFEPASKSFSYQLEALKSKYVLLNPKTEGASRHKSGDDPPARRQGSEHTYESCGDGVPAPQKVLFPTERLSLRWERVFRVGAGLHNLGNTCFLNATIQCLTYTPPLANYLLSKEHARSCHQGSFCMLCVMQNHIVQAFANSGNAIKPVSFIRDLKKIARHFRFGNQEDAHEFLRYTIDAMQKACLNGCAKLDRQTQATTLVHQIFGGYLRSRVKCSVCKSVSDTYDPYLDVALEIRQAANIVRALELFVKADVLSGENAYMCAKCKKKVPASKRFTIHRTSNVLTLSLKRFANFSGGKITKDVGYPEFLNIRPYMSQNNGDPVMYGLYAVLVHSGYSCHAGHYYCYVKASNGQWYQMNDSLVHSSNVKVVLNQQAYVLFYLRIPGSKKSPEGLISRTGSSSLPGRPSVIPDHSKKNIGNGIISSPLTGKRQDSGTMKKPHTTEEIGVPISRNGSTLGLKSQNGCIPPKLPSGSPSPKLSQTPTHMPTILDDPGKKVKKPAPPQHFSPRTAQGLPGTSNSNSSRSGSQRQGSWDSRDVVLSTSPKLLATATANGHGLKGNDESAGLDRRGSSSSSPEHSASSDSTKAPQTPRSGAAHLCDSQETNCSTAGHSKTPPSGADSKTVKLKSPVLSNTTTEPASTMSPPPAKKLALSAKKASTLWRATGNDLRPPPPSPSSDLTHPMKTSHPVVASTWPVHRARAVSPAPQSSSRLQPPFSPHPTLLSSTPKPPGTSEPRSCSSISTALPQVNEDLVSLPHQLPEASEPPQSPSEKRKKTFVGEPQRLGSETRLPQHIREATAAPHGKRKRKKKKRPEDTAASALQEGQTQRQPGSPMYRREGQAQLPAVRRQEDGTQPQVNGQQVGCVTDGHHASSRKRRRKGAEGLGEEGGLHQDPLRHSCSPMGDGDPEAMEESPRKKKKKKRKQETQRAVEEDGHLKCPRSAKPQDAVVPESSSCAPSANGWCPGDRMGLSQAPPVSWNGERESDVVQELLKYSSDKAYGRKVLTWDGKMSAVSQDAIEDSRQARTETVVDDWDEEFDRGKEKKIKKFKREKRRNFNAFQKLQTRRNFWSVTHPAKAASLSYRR
How it was run: as §1

USP38 = molecular target: T2, USP38 (UniProt Q8NB14)
T2 sequence (whole entry): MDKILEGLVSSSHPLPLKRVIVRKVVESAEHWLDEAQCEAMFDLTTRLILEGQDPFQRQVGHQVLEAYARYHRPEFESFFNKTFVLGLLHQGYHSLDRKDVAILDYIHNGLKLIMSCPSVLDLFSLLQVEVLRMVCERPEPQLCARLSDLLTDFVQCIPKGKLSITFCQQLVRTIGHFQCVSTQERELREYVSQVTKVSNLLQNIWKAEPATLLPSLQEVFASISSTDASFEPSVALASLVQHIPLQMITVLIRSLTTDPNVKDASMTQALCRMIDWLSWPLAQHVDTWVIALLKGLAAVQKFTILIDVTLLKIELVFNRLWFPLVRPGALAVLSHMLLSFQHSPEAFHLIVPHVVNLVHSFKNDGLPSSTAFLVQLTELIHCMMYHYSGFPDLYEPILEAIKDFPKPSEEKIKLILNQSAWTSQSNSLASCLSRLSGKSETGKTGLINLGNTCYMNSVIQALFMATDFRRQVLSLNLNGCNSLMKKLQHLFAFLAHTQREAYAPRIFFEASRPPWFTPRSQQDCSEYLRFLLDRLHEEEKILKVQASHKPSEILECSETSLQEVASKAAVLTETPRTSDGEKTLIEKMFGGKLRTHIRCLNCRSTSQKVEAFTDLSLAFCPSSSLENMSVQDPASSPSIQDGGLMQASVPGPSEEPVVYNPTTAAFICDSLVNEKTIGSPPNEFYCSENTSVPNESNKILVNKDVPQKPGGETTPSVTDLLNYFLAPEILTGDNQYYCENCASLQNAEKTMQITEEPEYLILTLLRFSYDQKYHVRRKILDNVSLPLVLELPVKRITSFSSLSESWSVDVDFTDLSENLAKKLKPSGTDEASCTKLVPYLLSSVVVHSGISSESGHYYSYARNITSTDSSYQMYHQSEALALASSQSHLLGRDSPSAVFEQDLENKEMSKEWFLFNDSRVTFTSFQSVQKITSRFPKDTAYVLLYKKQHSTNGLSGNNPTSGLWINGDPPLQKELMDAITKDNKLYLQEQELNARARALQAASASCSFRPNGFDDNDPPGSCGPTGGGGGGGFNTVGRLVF
How it was run: as §1

USP39 = molecular target: T3, USP39 (UniProt Q53GS9)
T3 sequence (whole entry): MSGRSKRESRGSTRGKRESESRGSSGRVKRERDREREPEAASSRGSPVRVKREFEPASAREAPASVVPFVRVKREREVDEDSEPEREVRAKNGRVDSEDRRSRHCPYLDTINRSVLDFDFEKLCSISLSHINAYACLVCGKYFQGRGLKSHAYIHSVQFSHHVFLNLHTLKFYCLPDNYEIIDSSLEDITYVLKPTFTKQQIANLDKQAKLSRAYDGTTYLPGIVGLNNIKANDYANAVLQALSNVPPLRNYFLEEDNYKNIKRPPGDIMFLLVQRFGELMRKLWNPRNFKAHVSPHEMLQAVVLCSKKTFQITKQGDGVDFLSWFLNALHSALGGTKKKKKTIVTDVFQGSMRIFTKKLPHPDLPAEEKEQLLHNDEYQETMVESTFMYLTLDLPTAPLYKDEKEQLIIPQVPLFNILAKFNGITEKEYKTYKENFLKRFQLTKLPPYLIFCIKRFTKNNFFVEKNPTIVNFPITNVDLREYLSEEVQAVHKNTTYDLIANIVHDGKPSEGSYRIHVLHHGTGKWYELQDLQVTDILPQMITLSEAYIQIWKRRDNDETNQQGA
How it was run: as §1

USP4 = molecular target: T4, USP4 (UniProt Q13107)
T4 sequence (whole entry): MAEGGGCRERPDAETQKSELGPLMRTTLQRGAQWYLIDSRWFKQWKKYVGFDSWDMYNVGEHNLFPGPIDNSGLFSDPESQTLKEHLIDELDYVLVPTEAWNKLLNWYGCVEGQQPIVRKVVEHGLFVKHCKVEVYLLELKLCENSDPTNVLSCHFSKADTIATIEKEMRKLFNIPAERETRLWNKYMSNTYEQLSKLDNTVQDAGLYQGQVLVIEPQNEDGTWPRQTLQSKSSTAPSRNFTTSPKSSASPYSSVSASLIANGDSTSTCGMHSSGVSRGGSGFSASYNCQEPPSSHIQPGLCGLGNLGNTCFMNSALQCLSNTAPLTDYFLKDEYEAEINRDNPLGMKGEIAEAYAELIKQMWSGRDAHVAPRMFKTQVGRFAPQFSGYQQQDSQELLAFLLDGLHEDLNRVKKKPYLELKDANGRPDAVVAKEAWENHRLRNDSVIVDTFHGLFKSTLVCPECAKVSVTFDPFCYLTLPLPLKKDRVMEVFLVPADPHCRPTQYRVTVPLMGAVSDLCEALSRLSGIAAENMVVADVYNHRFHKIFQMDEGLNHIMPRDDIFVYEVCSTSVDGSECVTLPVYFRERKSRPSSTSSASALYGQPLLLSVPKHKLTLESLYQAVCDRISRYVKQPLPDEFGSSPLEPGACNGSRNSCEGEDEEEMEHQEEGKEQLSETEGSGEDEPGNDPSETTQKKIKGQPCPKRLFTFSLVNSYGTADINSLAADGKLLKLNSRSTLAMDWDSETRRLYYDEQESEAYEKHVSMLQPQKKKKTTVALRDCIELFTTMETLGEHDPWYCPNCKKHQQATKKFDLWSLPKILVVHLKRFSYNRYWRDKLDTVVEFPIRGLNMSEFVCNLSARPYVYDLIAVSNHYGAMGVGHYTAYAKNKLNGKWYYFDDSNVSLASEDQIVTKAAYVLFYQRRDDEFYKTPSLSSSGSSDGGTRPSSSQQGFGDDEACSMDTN
How it was run: as §1

Measured: log2 ratio of Biotin-Ahx-Ub-VS probe labelling

Sequence of USP34 (Q70CQ2 whole entry, the tested form may be a part): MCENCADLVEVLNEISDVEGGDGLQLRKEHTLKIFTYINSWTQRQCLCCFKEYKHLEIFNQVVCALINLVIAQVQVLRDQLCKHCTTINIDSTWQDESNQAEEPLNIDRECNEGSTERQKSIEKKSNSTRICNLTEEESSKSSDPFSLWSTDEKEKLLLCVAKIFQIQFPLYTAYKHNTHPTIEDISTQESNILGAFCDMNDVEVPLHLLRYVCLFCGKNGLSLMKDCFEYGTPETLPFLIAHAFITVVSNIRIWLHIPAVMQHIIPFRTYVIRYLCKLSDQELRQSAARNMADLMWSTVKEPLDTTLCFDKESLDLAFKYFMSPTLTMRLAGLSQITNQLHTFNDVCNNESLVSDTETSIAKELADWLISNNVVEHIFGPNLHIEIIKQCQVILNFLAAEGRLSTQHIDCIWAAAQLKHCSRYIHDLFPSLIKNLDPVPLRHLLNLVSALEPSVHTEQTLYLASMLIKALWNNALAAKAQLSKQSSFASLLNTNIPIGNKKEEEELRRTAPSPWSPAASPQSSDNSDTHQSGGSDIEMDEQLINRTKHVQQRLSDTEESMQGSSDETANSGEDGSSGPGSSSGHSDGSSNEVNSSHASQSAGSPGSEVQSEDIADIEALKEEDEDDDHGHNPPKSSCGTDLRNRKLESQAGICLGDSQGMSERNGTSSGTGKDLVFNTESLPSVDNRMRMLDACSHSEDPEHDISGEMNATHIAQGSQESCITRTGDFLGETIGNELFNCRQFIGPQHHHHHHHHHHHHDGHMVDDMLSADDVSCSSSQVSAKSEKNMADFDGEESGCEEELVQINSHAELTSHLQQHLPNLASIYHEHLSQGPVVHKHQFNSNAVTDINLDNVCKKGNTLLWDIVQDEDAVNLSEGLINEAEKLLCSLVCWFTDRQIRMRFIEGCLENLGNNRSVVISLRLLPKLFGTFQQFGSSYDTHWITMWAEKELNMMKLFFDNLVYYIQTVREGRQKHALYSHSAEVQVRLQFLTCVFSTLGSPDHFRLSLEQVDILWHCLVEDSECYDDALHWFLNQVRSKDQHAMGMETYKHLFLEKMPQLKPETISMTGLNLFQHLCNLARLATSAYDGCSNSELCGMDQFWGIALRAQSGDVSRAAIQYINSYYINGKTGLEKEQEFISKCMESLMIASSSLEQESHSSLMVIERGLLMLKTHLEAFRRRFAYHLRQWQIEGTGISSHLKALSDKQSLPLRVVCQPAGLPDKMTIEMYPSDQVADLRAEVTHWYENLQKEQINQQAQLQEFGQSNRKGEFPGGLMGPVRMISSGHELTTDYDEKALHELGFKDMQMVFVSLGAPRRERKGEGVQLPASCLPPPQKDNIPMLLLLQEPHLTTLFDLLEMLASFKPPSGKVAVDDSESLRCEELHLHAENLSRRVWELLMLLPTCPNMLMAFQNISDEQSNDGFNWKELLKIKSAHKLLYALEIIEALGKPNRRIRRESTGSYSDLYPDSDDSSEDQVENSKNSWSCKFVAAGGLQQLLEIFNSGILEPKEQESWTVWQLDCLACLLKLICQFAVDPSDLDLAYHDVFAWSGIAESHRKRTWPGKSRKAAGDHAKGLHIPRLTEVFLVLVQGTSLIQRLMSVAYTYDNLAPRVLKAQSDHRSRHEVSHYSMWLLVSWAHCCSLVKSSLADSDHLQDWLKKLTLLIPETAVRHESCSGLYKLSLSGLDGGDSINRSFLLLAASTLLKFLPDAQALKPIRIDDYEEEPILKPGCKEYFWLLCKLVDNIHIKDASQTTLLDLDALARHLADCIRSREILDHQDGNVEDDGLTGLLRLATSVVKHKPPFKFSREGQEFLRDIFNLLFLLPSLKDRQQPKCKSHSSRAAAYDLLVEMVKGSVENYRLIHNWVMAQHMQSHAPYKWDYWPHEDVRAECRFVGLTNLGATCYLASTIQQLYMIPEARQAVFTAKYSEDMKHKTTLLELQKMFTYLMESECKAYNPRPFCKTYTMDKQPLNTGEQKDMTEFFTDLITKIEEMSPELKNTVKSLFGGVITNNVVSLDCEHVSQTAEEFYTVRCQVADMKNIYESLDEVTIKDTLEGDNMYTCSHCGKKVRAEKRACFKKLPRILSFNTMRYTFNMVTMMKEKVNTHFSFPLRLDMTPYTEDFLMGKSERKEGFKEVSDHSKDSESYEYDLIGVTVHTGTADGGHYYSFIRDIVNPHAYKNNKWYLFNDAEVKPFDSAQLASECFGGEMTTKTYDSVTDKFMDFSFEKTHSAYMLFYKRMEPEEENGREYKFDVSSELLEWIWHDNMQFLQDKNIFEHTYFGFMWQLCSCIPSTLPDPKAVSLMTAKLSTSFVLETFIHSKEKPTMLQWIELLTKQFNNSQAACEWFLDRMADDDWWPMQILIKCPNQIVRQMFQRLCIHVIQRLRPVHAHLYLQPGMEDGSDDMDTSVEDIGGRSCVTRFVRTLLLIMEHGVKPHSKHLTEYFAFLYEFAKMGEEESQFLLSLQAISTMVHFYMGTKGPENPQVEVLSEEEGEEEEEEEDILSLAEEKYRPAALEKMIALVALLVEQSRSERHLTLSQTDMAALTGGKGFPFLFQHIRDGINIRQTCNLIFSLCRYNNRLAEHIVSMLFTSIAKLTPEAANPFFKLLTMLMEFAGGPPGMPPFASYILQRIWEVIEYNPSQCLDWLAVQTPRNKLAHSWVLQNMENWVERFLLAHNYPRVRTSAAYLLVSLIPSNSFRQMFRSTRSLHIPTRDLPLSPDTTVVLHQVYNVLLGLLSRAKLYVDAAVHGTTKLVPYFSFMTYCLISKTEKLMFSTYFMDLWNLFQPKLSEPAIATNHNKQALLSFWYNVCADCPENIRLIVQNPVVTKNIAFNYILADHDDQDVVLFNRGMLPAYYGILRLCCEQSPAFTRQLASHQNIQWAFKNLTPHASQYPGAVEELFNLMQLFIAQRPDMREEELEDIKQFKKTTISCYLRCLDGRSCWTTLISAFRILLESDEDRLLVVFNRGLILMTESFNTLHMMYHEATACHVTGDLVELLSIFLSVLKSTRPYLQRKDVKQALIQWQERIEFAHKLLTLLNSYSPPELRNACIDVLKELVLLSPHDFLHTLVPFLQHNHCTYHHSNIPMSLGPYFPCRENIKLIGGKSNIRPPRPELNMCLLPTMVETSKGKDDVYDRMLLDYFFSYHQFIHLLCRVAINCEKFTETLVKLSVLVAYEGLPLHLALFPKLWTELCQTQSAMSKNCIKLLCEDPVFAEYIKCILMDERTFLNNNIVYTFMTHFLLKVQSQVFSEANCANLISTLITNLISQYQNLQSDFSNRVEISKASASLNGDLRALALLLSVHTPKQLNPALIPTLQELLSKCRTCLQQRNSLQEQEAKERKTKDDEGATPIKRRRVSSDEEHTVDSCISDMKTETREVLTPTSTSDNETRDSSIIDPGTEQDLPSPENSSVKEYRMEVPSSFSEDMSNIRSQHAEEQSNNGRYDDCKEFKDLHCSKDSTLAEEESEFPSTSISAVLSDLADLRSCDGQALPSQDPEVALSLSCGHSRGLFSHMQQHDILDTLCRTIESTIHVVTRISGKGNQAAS

Cc1ccc(C)c(Oc2ccc(CNC(=O)CCl)cn2)c1.Cl
inactive: USP34 -0.224 | USP36 -0.158 | USP38 -0.222 | USP39 0.00552 | USP4 -0.39
